D1 antag: blocks dopamine activation of the human D1 receptor | 3.2% of 360,000 active | AID 504652 | P21728 | activity change, negative = inhibition, % at 10 µM | HEK293 TREx D1 cells, calcium flux, dopamine EC80; stronger effect = lower value; in the data active = activity change below about -30%; also: % is scaled to controls: 0 for no effect and ±100 for the full control effect
Target sequence (P21728 whole entry, looked up): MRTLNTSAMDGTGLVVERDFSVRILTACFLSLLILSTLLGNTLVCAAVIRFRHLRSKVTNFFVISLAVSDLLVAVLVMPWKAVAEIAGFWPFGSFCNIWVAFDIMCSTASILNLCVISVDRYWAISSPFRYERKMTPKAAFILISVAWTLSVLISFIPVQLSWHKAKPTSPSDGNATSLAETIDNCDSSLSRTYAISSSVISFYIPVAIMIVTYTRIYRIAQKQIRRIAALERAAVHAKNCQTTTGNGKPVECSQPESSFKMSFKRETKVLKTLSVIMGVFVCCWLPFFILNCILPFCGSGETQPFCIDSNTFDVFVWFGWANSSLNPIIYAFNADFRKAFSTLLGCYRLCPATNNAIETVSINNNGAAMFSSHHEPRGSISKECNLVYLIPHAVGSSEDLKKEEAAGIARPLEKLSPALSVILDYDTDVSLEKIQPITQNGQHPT
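Compound effects on dopamine-evoked calcium signalling were measured in tetracycline-induced HEK293 Trex D1 cells. Dopamine at EC80 followed a 180 s compound pre-read, and fluorescence was tracked kinetically for 180 s more.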
D1 ag: activates the human D1 dopamine receptor | P21728 | HEK293 T-REx D1 cells, calcium flux, agonist mode | activation, % at 2 µM | 1% of 360,000 active; in the data active = activation above about 30%; also: 0% is about no effect
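Inducible HEK293 T-REx D1 cells, force-coupled to calcium signalling, were plated at 4000 cells/well with tetracycline and held overnight at 30 C. After no-wash calcium dye loading, compound-evoked calcium rise over 180 s flagged agonists.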
D1 potentiator: enhances dopamine response at the human D1 receptor; HEK293 TREx D1 cells, calcium flux, dopamine EC20 potentiation; potentiation, % at 10 µM; 0.036% of 360,000 active; in the data active = potentiation above about 30%; also: 0% is about no effect
D3 ag: D3 dopamine receptor (human) agonism. D3R DiscoveRx beta-arrestin cells, luminescence, 90 min. max activation, %. 0.58% of 410,000 active. AID 652048; in the data active = max activation above about 30%; also: 0% is about no effect
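Agonist-mode cell screen: cells plated at 1500/well and incubated overnight at 37 °C, then exposed to library compounds for 90 min at 37 °C. Detection reagent was added for 30–60 min at room temperature, and luminescence was read.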
DRD3 antagonist: D3 dopamine receptor (human) antagonism; AID 652054; 2.5% of 360,000 active; max response, negative = inhibition, %; P35462; D3R cells, DiscoveRx beta-arrestin luminescence, antagonist mode; stronger effect = lower value; in the data active = max response below about -50%; inconclusive = no clear call, values can overlap the other calls; also: % is scaled to controls: 0 for no effect and ±100 for the full control effect
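Cells expressing the human receptor were seeded at 1500 cells/well, incubated overnight at 37 degrees C in 5% CO2, then exposed to library compounds with dopamine controls for 90 minutes at 37 degrees C before luminescent detection.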
The depositor's hits bear a star; ? = inconclusive; / = not tested or not shown. An excerpt weighted towards active compounds, which were near 6% of everything screened.

SMILES	D1 antag	D1 ag	D1 potentiator	D3 ag	DRD3 antagonist
C=Cc1ccc(Cn2c(=O)n(-c3cccc(C)c3)c(=O)c3c2c2cc(C)ccc2n3C)cc1	-2	3	0	1	/
CCN1CCN(c2cc(C)c3cc(NC(=O)c4ccncc4)ccc3n2)CC1	2	2	-2	-6	-13
O=[N+]([O-])c1ncccc1OCc1ccc(-c2ccccc2)cc1	-33*	6	-7	3	-10
Cc1ccc(-c2csc3n[nH]c(=S)n23)cc1	-4	1	3	-2	-100*
Cc1ccc(-c2nnn(CC(=O)N(Cc3cccs3)C(C(=O)NC(C)(C)C)c3ccco3)n2)o1 (stereo not drawn)	5	12	-12	-1	4
Cc1ccc(C)c(NC(=O)CCC(=O)N/N=C/c2cc([N+](=O)[O-])ccc2O)c1	-13	0	-7	-6	?
CCCCn1c(N)c(N(Cc2ccccc2OC)C(=O)c2sccc2C)c(=O)[nH]c1=O	21	2	2	9	29
COc1ccc(OC)c(NC(=O)c2ccc(-c3nc(CSc4ccccc4)c(C)o3)cc2)c1	-32*	4	1	4	/
CCCN1CCN(CCCNC(=O)c2cc3c(s2)-c2ccccc2OC3)CC1	-12	5	-11	-22	?
COc1cccc(NC(=O)c2cccc(S(=O)(=O)N3CCN(Cc4ccccc4)CC3)c2)c1	-14	3	-5	-16	-6
CCOCC(=O)Nc1c(C(=O)Nc2ccc(OC)cc2OC)oc2ccccc12	23	-3	12	73*	39
CCNc1c2c3c(cccc3n(C)c1=O)C(=O)c1ccccc1-2	-3	373*	-6	5	6
COc1ccc(-c2cc(C)no2)cc1S(=O)(=O)Nc1cccc(C(F)(F)F)c1	-14	3	-2	-12	/
COc1ccccc1N1CCN(CCCCN2C(=O)c3ccccc3C2=O)CC1	/	/	/	-7	-107*
Cc1ccc(NCc2cc3cc4c(cc3n(CC(=O)Nc3ccc(C)cc3)c2=O)OCCO4)cc1	-6	19	1	0	/
O=C(Nc1ccc(N2CCOCC2)cc1)Nc1ccc(Cl)c(Cl)c1	-31*	17	-4	3	-15
CCOc1ccc(S(=O)(=O)Nc2cccc(N(C)S(C)(=O)=O)c2)cc1	-39*	23	-6	5	48
CC(=O)OC/C=C(C)/C=C/C=C(C)/C=C/C1=C(C)CCCC1(C)C	/	/	/	7	/
CCCCCC(=O)N1C[C@H](n2cc(C3CC3)nn2)[C@@H](O)C[C@@H]1c1ccccc1	/	/	/	5	7
O=C(NCc1cccnc1)C(=O)NCC(c1cccnc1)N1CCN(c2ccccc2F)CC1 (stereo not drawn)	1	7	-5	7	/
Cc1cccc(NC(=O)CCN2CCN(C/C=C/c3ccccc3)CC2)c1	-10	10	-2	7	-64*
O=C(OCc1cn([C@H]2CN(CC3CCCCC3)[C@@H](c3ccc(Cl)cc3)C[C@@H]2O)nn1)c1ccccc1	/	/	/	1	-7
CCN1CCN(c2ncc3c(n2)CCN(Cc2ccc(Br)s2)C3)CC1	0	12	0	-19	/
Cc1ccc(NC(=O)C(C)OC(=O)CCC2CCCCC2)cc1 (stereo not drawn)	-20	6	-1	-10	4
COc1cc(SC)ccc1C(=O)OCC(=O)NC1CCCC1	-11	2	-8	-3	-4
SMILES	D1 antag	D1 ag	D1 potentiator	D3 ag	DRD3 antagonist
CCOC(=O)[C@]12CCC=C1N(Cc1ccccc1)C(=O)[C@H](CC(=O)NCc1ccccc1)C2	/	/	/	-12	?
c1ccc(-c2cc(-c3nnco3)c3ccccc3n2)nc1	-2	-1	10	-5	-10
CCOC(=O)CSc1nnc(CNc2ccc(Cl)cc2)n1-c1ccccc1	-52*	7	0	-4	-11
Nc1nc(Cl)nc2c1ncn2C1CC(O)C(CO)O1 (stereo not drawn)	9	-1	-5	22	2
COc1cc(NC(=O)CCS(=O)(=O)c2ccc3c(c2)CC(=O)N3C)cc(OC)c1OC	-77*	5	-5	-16	/
COc1ccc(NC2CCCN(C(=O)CCN3CCCC3=O)C2)cc1 (stereo not drawn)	4	1	-1	4	-11
CN1CCN(C(=O)C23CC4CC(C)(CC(C)(C4)C2)C3)CC1	1	3	-4	-21	-71*
CCN1CCCc2cc(CN(CCN3CCOCC3)C(=S)Nc3cccc(Cl)c3)ccc21	28	4	4	-24	-11
CC(=O)NC(c1ccco1)c1cc(Cl)c2ccc(N(C)C)nc2c1O (stereo not drawn)	-4	26	9	/	/
Cc1ccc(C)c(NC(=O)CSc2c(C)cnc3c2c(=O)n(C)c(=O)n3C)c1	/	-2	-1	6	/
CCCCCc1c(-c2cccc(F)c2)ncn1CCc1ccccc1OC	/	/	/	9	38
O=C(COC(=O)c1cnccn1)NCCc1ccc(Cl)cc1	-1	3	-2	6	15
COc1cc(NC(=O)c2cccnc2)c(OC)cc1NC(=O)c1ccc(Br)cc1	0	2	-2	121*	18
CCN(C(=O)Cc1c(C(=O)O)c(C)cn1C)c1cccc(Cl)c1	18	10	-3	6	/
COCCNC(=O)C12CC3CC(C1)CC(c1ccccc1)(C3)C2	0	1	-5	-7	-16
CC(C)CC(=O)NC(=S)Nc1nc(-c2cccc3ccccc23)cs1	18	1	5	-9	-73*
CN(C)CCNC(=O)c1ccc2c(c1)NC(=O)c1ccccc1S2	14	7	0	-1	13
CCCCCCOC(=O)CC1CC(C(C)=O)C1(C)C (stereo not drawn)	/	/	/	1	-4
O=C(c1ccncc1)c1ccc(N2CCN(C3CC(=O)N(Cc4cccs4)C3=O)CC2)cc1 (stereo not drawn)	-39*	13	-5	-2	10
Cc1cccc(NS(=O)(=O)c2cccc(C(=O)NCC(C)(C)N3CCOCC3)c2)c1	-1	2	-1	7	-81*
CCCNC(=O)c1ccccc1N1CCN(CCCCN2C(=O)C3CCCCN3C2=O)CC1 (stereo not drawn)	-1	2	-4	-8	-72*
COc1ccc(C(=O)NC2CC2)cc1OC1CCN(Cc2cc(C)cc(C)c2)CC1	-51*	1	-19	-1	17
S=c1[nH]nc(-c2ccccn2)n1/N=C/c1ccc(Br)s1	3	0	3	13	-56*
CCCCCC(C)n1[nH]c(=O)cc1N (stereo not drawn)	12	0	3	4	-109*
Cn1c(NCCc2ccccc2)cc(=O)n(C)c1=O	12	1	0	3	16
COc1ccc(S(=O)(=O)Nc2ccc(NC(C)=O)cc2)cc1	-15	2	-1	-18	-16
C/C(=N\OCc1nc2ccccc2c(=O)n1/N=C/c1cc(C)cc([N+](=O)[O-])c1O)c1ccccc1	-33*	12	0	2	-6
Cc1ccc(C(c2nnnn2Cc2cccs2)N2CCN(C(=O)c3ccco3)CC2)cc1 (stereo not drawn)	-10	1	-8	-5	-52*
